Most compounds without a hit are left out; they make up all but 1.5% or so of the library.
MbtI inh – blocks the Mycobacterium tuberculosis siderophore enzyme MbtI. P9WFX0. purified MbtI enzyme, fluorescence intensity read-out. inhibition, % (concentration not given with the values). actives 0.89% (n = 100,000). AID 493033; in the data active = inhibition mostly above about 56%, no sharp cut-off; inactive = mostly below about 77%
PV pol inh – poliovirus RNA polymerase inhibition; P03300; poliovirus polymerase elongation, fluorescence polarization; stronger effect = lower value; % elongation, % (compound at 16.7 µg/mL); actives 0.66% (n = 150,000); AID 588519; in the data active = % elongation below about 90%
Target sequence (P03300 1749-2209 limits assumed): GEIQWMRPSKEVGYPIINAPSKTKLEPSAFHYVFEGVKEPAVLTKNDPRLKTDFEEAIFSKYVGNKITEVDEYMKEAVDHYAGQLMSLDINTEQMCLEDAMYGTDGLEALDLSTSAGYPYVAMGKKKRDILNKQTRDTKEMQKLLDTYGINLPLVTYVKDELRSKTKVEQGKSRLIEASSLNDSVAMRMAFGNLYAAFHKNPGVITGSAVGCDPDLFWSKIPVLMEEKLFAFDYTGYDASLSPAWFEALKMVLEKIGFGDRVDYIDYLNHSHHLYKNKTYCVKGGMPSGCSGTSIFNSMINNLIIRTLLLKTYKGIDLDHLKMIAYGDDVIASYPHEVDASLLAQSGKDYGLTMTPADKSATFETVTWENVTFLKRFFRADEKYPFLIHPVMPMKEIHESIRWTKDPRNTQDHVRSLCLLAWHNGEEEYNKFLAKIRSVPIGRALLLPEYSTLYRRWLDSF
Mtb MenB inh – Mtb MenB enzyme inhibition. actives 0.43% (n = 100,000). MenB enzyme assay, absorbance read-out. P9WNP5. inhibition, % (test concentration not listed); in the data active = inhibition above about 21%, passing the limit was not always enough
* hit, by the source's call; . = no result given.

SMILES	MbtI inh	PV pol inh	Mtb MenB inh
CCN(CC)CCNC(=O)c1cc2c(-c3cccc(OC)c3)nn(C)c2s1	.	83*	.
Cc1nc2ccccc2c(=O)n1-c1ccc(C(=O)NC2(C)CCS(=O)(=O)C2)cc1 (stereo unspecified)	-3	102	-34
CC(C)Cc1ccc([C@H](C)C(=O)O)cc1	.	99	-8
COc1ccc(S(=O)(=O)N(C)C(C)C(O)c2ccccc2)cc1 (stereo unspecified)	1	100	-36
COC(CNc1ncnc2sc(-c3ccccc3)cc12)OC	80*	102	-29
CC(=O)N1CC2c3ccccc3CCN2C1c1ccccc1 (stereo unspecified)	.	105	4
O=C(Oc1ccc(C(=S)N2CCCCC2)cc1)c1ccccc1	45	99	-56
Cc1cccc(Cl)c1-n1sc(=O)n(CC2CC2)c1=O	72*	96	-6
Cc1c(C(=O)N2CCOCC2)oc2c1-c1nn(CC(=O)NCc3cccc(F)c3)cc1CC2	.	84*	.
O=C(O)/C=C/c1cccs1	19	103	.
CCc1ccc2c(c1)c1nnc(SCC(=O)c3ccc(OC)cc3)nc1n2C	-3	101	10
Cc1csc(C/C(N)=N/O)n1	0	102	1
COc1ccccc1N(CC(=O)Nc1sc2c(c1C(N)=O)CCC2)S(=O)(=O)c1cccs1	-168	108	-25
CC(C)Nc1nc(NC(C)C)nc(C(N)=O)n1	5	100	35*
S=c1[nH]nc(SCc2ccccc2)s1	87*	98	-12
COC(=O)c1ccc[nH]c1=S	61	100	-2
Cn1cc(I)c(C(=O)O)n1	.	103	-6
CCN(Cc1ccc2c(c1)OCCO2)C(=S)NCc1ccco1	89*	97	-31
O=C1NC(=O)N(C2CCCCC2)C(=O)/C1=C/c1ccc(Br)cc1	34	100	-15
COc1ccc(-c2n[nH]c(=S)n2/N=C/c2c(C)nn(-c3ccccc3)c2C)cc1OC	2	101	-17
CCOC(=O)c1c(N=Cc2ccc(OC)c(OC)c2Cl)n[nH]c1C	9	111	7
CCN(c1ccccc1C)S(=O)(=O)c1nnc(NC(=O)c2ccco2)s1	.	112	.
CCOc1ccc(NC(=O)c2cnn(-c3ccccc3)c2NC(=O)c2ccco2)cc1	-83	103	-35
CCOC(=O)N1CCN(S(=O)(=O)c2ccc(C(=O)Nc3ccc4nc(SC)sc4c3)cc2)CC1	9	101	4
Cc1ccc(CNCCN2CCOCC2)o1	.	104	4
SMILES	MbtI inh	PV pol inh	Mtb MenB inh
COC(=O)CC1C(=O)NCCN1C(=O)CSc1nc2ccccc2s1 (stereo unspecified)	97*	95	-56
CC1=NN(c2ccccc2)C(=O)C1(C)N (stereo unspecified)	-1	105	-10
COc1ccc(C2(CNC(=O)c3ccco3)CCOCC2)cc1	.	78*	-13
CC(=O)N(C)Cc1nc2ccccc2n1C	-5	100	4
CN(Cc1ccccc1)C(=O)CSc1nnc(-c2ccccc2F)n1N	10	107	2
COc1ccc(Cc2nnc3n2N=C(c2ccc(C)c(C)c2)C(C)S3)cc1OC (stereo unspecified)	47	87*	-18
O=c1cc(O)sc2ccccc12	31	101	-202
CCOc1ccc(CCNC(=O)c2cnc3c(-c4ccc(F)cc4)c(C)nn3c2C)cc1	.	105	.
CCN1CCCC1CNCc1cccc(OC)c1OC (stereo unspecified)	1	103	38*
CC(C)Cn1cc(NC(=O)N2CCN(c3cccc(Cl)c3)CC2)c2ccccc2c1=O	.	106	.
NC1=CC(=O)c2ccccc2C1=O	66	88*	-66
COc1ccccc1/C=C1\SC(N2CCN(c3ccccc3)CC2)=NC1=O	1	100	2
O=C(O)c1ccc(CS)cc1	4	101	13
C[N+](C)(Cc1ccccc1)Cc1ccccc1	.	107	-8
N#CSCC(=O)c1cccs1	.	85*	-22
COc1ccccc1N1C(=O)NC(=O)/C(=C\C=C\c2ccco2)C1=O	73*	99	-183
COc1ccc(CNCc2ccc(OC)c(C)c2)cc1	-11	.	.
CC(C)c1ccc(S(=O)(=O)/N=C2/C=C(Sc3ncn[nH]3)C(=O)c3ccccc32)cc1	88	66*	8
CC(C)Cn1cc(NC(=O)NCc2ccccc2)c2ccccc2c1=O	.	12*	.
O=c1[nH]c2ccc(S(=O)(=O)Nc3ccc(O)cc3)cc2[nH]1	-6	104	6
O=C1/C(=C/c2ccccc2Cl)SC2N=C(c3ccccc3)NN12 (stereo unspecified)	.	105	-1
CN(C)C(=O)CSc1nc2cc(Cl)ccc2o1	-5	.	-27
C=CCN1CCN(Cc2nnnn2Cc2ccc(OC)cc2)CC1	1	103	42*
COc1ccc(NC(=O)CN(C)S(=O)(=O)c2ccc(-c3ccc(=O)[nH]n3)s2)cc1	-9	102	-23

Compound activity (PubChem)
